Assay results published in PubChem BioAssay (Tox21).
“And” between values parts separate entries of the source, which are not always exact repeats. Equal values may be shown once. Results filed as inconclusive are left out. The source made the active and inactive calls. Unless noted, the call rests on the fitted dose curve; in most records, active means well fitted curve in the direction sought with a large enough effect in the repeat runs; inconclusive means weak or mixed curves; inactive means no such curve, though single readings can be large; an effect the other way counts as inactive or inconclusive.

Assays:
[1] = target: Luciferin 4-monooxygenase (Photinus pyralis) (UniProt P08659); assay: qHTS assay to identify small molecule inhibitors of firefly luciferase (AID 1224835); further: nearly all actives have a fitted effect of over 25% in size; further: potency means the concentration at half of the fitted maximal effect
Sequence of Luciferin 4-monooxygenase (Photinus pyralis) (P08659 whole entry, looked up): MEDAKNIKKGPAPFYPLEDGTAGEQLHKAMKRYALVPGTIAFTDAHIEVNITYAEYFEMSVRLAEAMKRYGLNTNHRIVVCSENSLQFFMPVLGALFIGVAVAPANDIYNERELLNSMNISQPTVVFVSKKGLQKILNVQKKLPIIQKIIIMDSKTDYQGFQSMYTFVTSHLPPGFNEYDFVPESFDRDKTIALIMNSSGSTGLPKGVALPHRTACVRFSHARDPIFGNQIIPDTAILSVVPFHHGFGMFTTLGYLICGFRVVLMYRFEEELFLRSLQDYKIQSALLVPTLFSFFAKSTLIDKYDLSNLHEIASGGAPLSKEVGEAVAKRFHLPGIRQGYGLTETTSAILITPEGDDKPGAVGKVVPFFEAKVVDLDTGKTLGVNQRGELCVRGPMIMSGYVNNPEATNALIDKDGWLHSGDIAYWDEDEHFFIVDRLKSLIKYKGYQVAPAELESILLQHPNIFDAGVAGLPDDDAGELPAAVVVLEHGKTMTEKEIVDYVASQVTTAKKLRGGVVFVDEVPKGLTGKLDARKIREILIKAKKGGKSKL
How it was run: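 Inhibition of purified Photinus luciferase is measured by luminescence. Substrate levels (D-luciferin, ATP) sit at their KM values. Each compound is tested in a concentration series.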

[2] = qHTS assay to identify small molecule agonists of the constitutive androstane receptor (CAR) signaling pathway - cell viability counter screen (AID 1224836); further: nearly all actives have a fitted effect of over 45% in size; further: potency means the concentration at half of the fitted maximal effect
How it was run: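 Fluorescence from CellTiter-Fluor indicates live cells after 23 h exposure. The human hepatoma line expresses hCAR and a CYP2B6-2.2kb reporter. Incubation medium contains 0.75 uM PK11195 (final).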

[3] = qHTS assay to identify small molecule antagonists of the constitutive androstane receptor (CAR) signaling pathway - cell viability counter screen (AID 1224837); further: nearly all actives have a fitted effect of over 45% in size; further: potency means the concentration at half of the fitted maximal effect
How it was run: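 Multiplexed cytotoxicity read-out for the CAR antagonist screen: double-stable HepG2-CYP2B6-hCAR cells co-treated with 50 nM CITCO (final) and compound over 15 concentrations, incubated 23 hr, then assessed by CellTiter-Fluor fluorescence.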

[4] = target: Nuclear receptor subfamily 1 group I member 3 (Homo sapiens) (UniProt Q14994); assay: qHTS assay to identify small molecule antagonists of the constitutive androstane receptor (CAR) signaling pathway (AID 1224838); further: nearly all actives have a fitted effect of over 40% in size
Sequence of Nuclear receptor subfamily 1 group I member 3 (Homo sapiens) (Q14994 whole entry, looked up): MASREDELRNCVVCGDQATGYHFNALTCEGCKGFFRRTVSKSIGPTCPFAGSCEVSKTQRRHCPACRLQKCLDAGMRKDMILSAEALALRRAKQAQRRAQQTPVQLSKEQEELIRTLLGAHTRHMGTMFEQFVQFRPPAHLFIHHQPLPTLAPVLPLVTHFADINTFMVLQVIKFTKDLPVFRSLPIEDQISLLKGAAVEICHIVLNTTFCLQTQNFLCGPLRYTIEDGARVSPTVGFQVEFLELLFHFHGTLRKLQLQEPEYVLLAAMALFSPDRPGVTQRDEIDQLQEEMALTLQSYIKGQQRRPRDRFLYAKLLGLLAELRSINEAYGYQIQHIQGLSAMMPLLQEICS
How it was run: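 Compounds were titrated across 15 concentrations onto HepG2 cells double-stably expressing hCAR and a CYP2B6-2.2kb reporter, together with 50 nM CITCO (final). After 24 h at 37 C, luciferase activity was measured by luminescence.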

[5] = target: Nuclear receptor subfamily 1 group I member 3 (Homo sapiens) (UniProt Q14994); assay: qHTS assay to identify small molecule agonists of the constitutive androstane receptor (CAR) signaling pathway (AID 1224839);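 further: HepG2 cells stably carrying human CAR and a CYP2B6 luciferase reporter; nearly all actives have a fitted effect of over 15% in size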
How it was run: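 Stable hCAR/CYP2B6-2.2kb HepG2 line in DMEM with 10% FBS; compounds (15 concentrations) and 0.75 uM PK11195 final, 24 h at 37 C/5% CO2, then ONE-Glo luminescence after 30 min.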

[6] = target: Thyrotropin receptor (Homo sapiens) (UniProt P16473); assay: qHTS assay to identify small molecule agonists of the thyroid stimulating hormone receptor (TSHR) signaling pathway (AID 1224843; calls by dose curve; further: nearly all actives have a fitted effect of over 45% in size)
Sequence of Thyrotropin receptor (Homo sapiens) (P16473 whole entry, looked up): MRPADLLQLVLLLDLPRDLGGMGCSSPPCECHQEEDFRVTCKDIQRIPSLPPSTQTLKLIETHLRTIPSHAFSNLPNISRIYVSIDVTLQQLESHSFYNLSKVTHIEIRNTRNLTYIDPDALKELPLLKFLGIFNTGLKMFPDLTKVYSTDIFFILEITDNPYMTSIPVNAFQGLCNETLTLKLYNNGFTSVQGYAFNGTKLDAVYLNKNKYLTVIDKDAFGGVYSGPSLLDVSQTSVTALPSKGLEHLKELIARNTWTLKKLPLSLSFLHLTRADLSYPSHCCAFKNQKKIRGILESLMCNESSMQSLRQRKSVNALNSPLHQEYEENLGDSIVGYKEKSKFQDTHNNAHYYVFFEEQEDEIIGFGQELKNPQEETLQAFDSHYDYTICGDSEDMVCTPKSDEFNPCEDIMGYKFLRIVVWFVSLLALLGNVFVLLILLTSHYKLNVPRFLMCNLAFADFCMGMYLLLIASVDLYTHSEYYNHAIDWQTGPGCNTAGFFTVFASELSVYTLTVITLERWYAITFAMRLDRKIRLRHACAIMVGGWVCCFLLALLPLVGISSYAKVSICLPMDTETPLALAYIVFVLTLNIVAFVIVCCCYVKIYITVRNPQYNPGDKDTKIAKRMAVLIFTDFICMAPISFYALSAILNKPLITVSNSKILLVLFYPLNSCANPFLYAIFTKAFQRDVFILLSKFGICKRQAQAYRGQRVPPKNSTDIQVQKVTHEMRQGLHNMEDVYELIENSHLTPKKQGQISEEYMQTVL
How it was run: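 Screening of the Tox21 10K collection used HEK293 cells engineered with TSHR at 800 cells per well. After a 30-min room-temperature compound exposure, HTRF cAMP reagents were added and fluorescence recorded 1 h later.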

[7] = qHTS assay to identify small molecule agonists of the hypoxia (HIF-1) signaling pathway - cell viability counter screen (AID 1224844; calls by dose curve; further: nearly all actives have a fitted effect of over 50% in size; further: potency means the concentration at half of the fitted maximal effect)
How it was run: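 Tox21 10K compounds were added to HRE-bla ME-180 cells (0.5% dialyzed FBS) and incubated 17 hrs at 37C; ATP-based CellTiter-Glo luminescence then reported cell viability in the same wells.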

[8] = qHTS assay to identify small molecule agonists of H2AX (AID 1224845; active means well fitted activation curve with a large enough effect in the signal ratio in the repeat runs, not every such curve was filed as active; the % refers to the signal ratio)
How it was run: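 Phospho-H2AX Ser139 measured by HTRF (ex 320 nm; em 665 and 620 nm) after 24 hr antibody incubation. Compounds, 15 concentrations, 0.76% DMSO, were applied to CHO-K1 cells for 3hr at 37C before lysis.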

[9] = qHTS assay to identify small molecule agonists of the hypoxia (HIF-1) signaling pathway (AID 1224846; active means well fitted activation curve with a large enough effect in the signal ratio in the repeat runs, not every such curve was filed as active; the % refers to the signal ratio)
How it was run: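 Steps: seed ME-180 HRE-bla cells (2,000/well, 0.5% dialyzed FBS); incubate 5 hrs at 37C; pin-transfer compounds or DMSO; incubate 17 hrs; add LiveBLAzer B/G substrate CCF4-AM; measure reporter activation by FRET.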

[10] = qHTS assay to identify small molecule agonists of H2AX - cell viability counter screen (AID 1224847; calls by dose curve; further: nearly all actives have a fitted effect of over 30% in size; further: potency means the concentration at half of the fitted maximal effect)
How it was run: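 Viability of CHO-K1 (wild type) cells after 3 hr compound exposure was measured by CellTiter-Glo luminescence.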

[11] = qHTS RealTime-Glo MT Cell Viability Assay in HepG2 cells - 24 hour (AID 1224867); further: nearly all actives have a fitted effect of over 50% in size; further: potency means the concentration at half of the fitted maximal effect
How it was run: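 Compound treatment began 5 h after plating HepG2 cells (600/well) with NanoLuc luciferase and prosubstrate. Plates stayed at 37 C for 40 h; luminescence was captured at six time points, 0 h through 40 h.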

[12] = qHTS RealTime-Glo MT Cell Viability Assay in HEK293 cells - 32 hour (AID 1224868); further: nearly all actives have a fitted effect of over 50% in size; further: potency means the concentration at half of the fitted maximal effect
How it was run: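 Quantitative high-throughput screen of the Tox21 10K library in HEK293: cells and RealTime-Glo reagents plated together, compound added at 5 h, luminescence monitored through 40 h at 37 C.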

[13] = A CellTox Green Cytotoxicity Assay to monitor cytotoxicity in HEK293 cells - 0 hour (AID 1224869); further: nearly all actives have a fitted effect of over 50% in size; further: potency means the concentration at half of the fitted maximal effect
How it was run: (§1)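 Cytotoxicity was tracked continuously in HEK293 cells by a DNA-binding dye excluded from viable cells. Compounds were transferred in DMSO 5 h after seeding; fluorescence was recorded at intervals up to 40 h.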

[14] = qHTS RealTime-Glo MT Cell Viability Assay in HepG2 cells - 40 hour (AID 1224870); further: nearly all actives have a fitted effect of over 50% in size; further: potency means the concentration at half of the fitted maximal effect
How it was run: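 Real-time viability: cells seeded at 600 per well together with NanoLuc and cell-permeant prosubstrate, compounds added after 5 h incubation. Luminescence tracked at 0, 8, 16, 24, 32 and 40 h of exposure.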

[15] = A CellTox Green Cytotoxicity Assay to monitor cytotoxicity in HEK293 cells - 40 hour (AID 1224871); further: nearly all actives have a fitted effect of over 45% in size; further: potency means the concentration at half of the fitted maximal effect
How it was run: as §1

[16] = qHTS assay to identify small molecule antagonists of the estrogen related receptor signaling pathway with the pleiotropic PPARgamma coactivator (PGC) from Tox21 10K library - cell viability counter screen (AID 1224840; active means well fitted cell-killing curve with a large enough effect in the repeat runs, not every such curve was filed as active; further: nearly all actives have a fitted effect of over 40% in size; further: potency means the concentration at half of the fitted maximal effect)
How it was run: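 Step one, plate 2,000 PGC/ERR cells per well; step two, incubate 6 h at 37 C/5% CO2; step three, pin-transfer compounds; step four, incubate 17.5 h; step five, add CellTiter-Fluor and read fluorescence after 30 min.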

[17] = qHTS assay to identify small molecule antagonists of the estrogen related receptor signaling pathway with the pleiotropic PPARgamma coactivator (PGC) from Tox21 10K library (AID 1224841; call rule not given here; further: potency means the concentration at half of the fitted maximal effect)
How it was run: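 Antagonism in this quantitative HTS is taken from loss of luciferase signal in PGC/ERR cells. Cells (2,000/well) are treated with compounds in DMSO after a 6 h settling period and read by One-Glo luminescence after 18 h.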

[18] = qHTS assay to identify small molecule agonists of the estrogen related receptor signaling pathway with the pleiotropic PPARgamma coactivator (PGC) from Tox21 10K library (AID 1224842); further: nearly all actives have a fitted effect of over 15% in size
How it was run: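 Luminescence from One-Glo (30 min, room temperature) measured after PGC/ERR cells had 18 h at 37 C with pinned compound (23 nL in DMSO). Cells had been seeded at 2,000 per well and pre-incubated 6 h.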

[19] = qHTS assay to identify small molecule antagonists of the estrogen related receptor (ERR) signaling pathway from Tox21 library (AID 1224848); further: nearly all actives have a fitted effect of over 50% in size; further: potency means the concentration at half of the fitted maximal effect
How it was run: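 Antagonist-mode screen of the Tox21 10K library in an NTP-provided ERR reporter cell line; 18 h compound exposure at 37 C, luminescence measured with ONE-Glo.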

[20] = qHTS assay to identify small molecule agonists of the estrogen related receptor (ERR) signaling pathway from Tox21 library (AID 1224849; calls by dose curve; further: nearly all actives have a fitted effect of over 15% in size); details: ERR reporter cell line, ONE-Glo luciferase, 18 h
How it was run: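 Agonist signal is luciferase luminescence from an ERR reporter cell line treated 18 h at 37 C with DMSO-dissolved compounds, read 30 min after ONE-Glo addition at room temperature.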

[21] = at 92.4 µM (top of the series) unless noted
On the % scale 0 is the no-effect control and ±100 the full control effect.

O=C1OC(=O)c2ccc3c4c(ccc1c24)C(=O)OC3=O
inactive: Potency [1] | Potency [2] | Potency [3] | Potency [4] | Potency [5] | Potency [6] | Potency [7] | Potency [8] | outcome [9] | Potency [10] | Potency [11] | Potency [12] | Potency [13] | Potency [14] | Potency [15]

O=C(c1ccccc1)c1cc(Cl)ccc1O
inactive: Potency [1] | Potency [2] | Potency [3] | Potency [4] | Potency [16] | Potency [17] | Potency [18] | Potency [7] | outcome [9] | Potency [19] | activity change, positive = activation [20, 21] -10.3% | Potency [11] | Potency [13] | Potency [14]

C=CC(C)(CCC=C(C)C)OC(=O)/C=C/c1ccccc1 (centres undefined)
inactive: Potency [1] | Potency [2] | Potency [3] | Potency [4] | Potency [16] | Potency [6] | Potency [7] | outcome [9] | Potency [10] | Potency [11] | Potency [12] | Potency [14]
active: Potency [13] 38.9 µM | Potency [15] 38.9 µM

CCc1c(Br)c(Br)c(Br)c(Br)c1Br
inactive: Potency [1] | Potency [2] | Potency [3] | Potency [4] | Potency [7] | Potency [8] | outcome [9] | Potency [10] | Potency [19] | activity change, positive = activation [20, 21] -5.33% | Potency [11] | Potency [12] | Potency [13] | Potency [14] | Potency [15]

CCN(CC)CCOC(=O)C1(C2CCCCC2)CCCCC1
active: Potency [15] 23.9 µM
inactive: Potency [1] | Potency [2] | Potency [3] | Potency [4] | Potency [16] | Potency [7] | Potency [11] | Potency [13] | Potency [14]

C(=C/c1ccccc1)/c1ccccc1
inactive: Potency [1] | Potency [2] | Potency [3] | Potency [5] | Potency [16] | Potency [17] | Potency [6] | Potency [7] | Potency [8] | outcome [9] | Potency [19] | activity change, positive = activation [20, 21] 2.16% | Potency [11] | Potency [12] | Potency [13] | Potency [14]

CSc1ccc2c(c1)N(CCC1CCCCN1C)c1ccccc1S2 (centres undefined)
inactive: Potency [1] | Potency [5] | Potency [6] | activity change, positive = activation ([20]; at 42.5 µM (top of the series)) -67.5% | activity change, positive = activation ([20]; at 92.4 µM (top of the series)) -73.9%
active: Potency [2] 48.4 µM | Potency [3] 54.3 µM | Potency [16] 30.5 µM and 29.8 µM | Potency [7] 21.8 µM and 21.3 µM | Potency [10] 50.3 µM and 55.2 µM | Potency [19] 27.2 µM | Potency [11] 48.8 µM and 23.9 µM | Potency [12] 15.4 µM | Potency [14] 30.8 µM | Potency [15] 30.8 µM

CCOCOCC
inactive: Potency [1] | Potency [2] | Potency [3] | Potency [5] | Potency [16] | Potency [17] | Potency [18] | Potency [6] | Potency [8] | outcome [9] | Potency [10] | Potency [19] | activity change, positive = activation [20, 21] 0.502% | Potency [11] | Potency [12] | Potency [13] | Potency [15]

CC1CNCC(C)O1 (centres undefined)
inactive: Potency [1] | Potency [2] | Potency [3] | Potency [4] | Potency [5] | Potency [6] | Potency [7] | Potency [8] | outcome [9] | Potency [10] | Potency [12] | Potency [13] | Potency [14] | Potency [15]

C=CC(=O)OCCOCC(CC)(COCCOC(=O)C=C)COCCOC(=O)C=C
inactive: Potency [1] | Potency [5] | Potency [18] | Potency [6] | activity change, positive = activation [20, 21] -76.5%
active: Potency [2] 71.4 µM | Potency [3] 31.9 µM | Potency [16] 16 µM | Potency [17] 40.2 µM | Potency [19] 25.3 µM | Potency [11] 25.6 µM | Potency [12] 16.1 µM | Potency [14] 32.2 µM | Potency [15] 14.4 µM

O=c1cccc[nH]1
inactive: Potency [1] | Potency [2] | Potency [3] | Potency [5] | Potency [16] | Potency [17] | Potency [6] | Potency [7] | Potency [8] | outcome [9] | Potency [10] | Potency [19] | activity change, positive = activation [20, 21] 0.143% | Potency [12] | Potency [13] | Potency [14] | Potency [15]

COc1cc(C(=O)NS(=O)(=O)c2ccccc2C)ccc1Cc1cn(C)c2ccc(NC(=O)OC3CCCC3)cc12
active: Potency [1] 27.5 µM
inactive: Potency [2] | Potency [3] | Potency [4] | Potency [16] | Potency [17] | Potency [18] | Potency [6] | Potency [8] | Potency [10] | Potency [19] | activity change, positive = activation [20, 21] -10.9% [at 42.5 µM] | Potency [11] | Potency [12] | Potency [13] | Potency [14] | Potency [15]

S=P(N1CC1)(N1CC1)N1CC1
active: Potency [17] 5.74 µM
inactive: Potency [1] | Potency [2] | Potency [3] | Potency [5] | Potency [16] | Potency [6] | Potency [10] | activity change, positive = activation [20, 21] -21.7% | Potency [11] | Potency [15]

CCO[Si](CCCSSSSCCC[Si](OCC)(OCC)OCC)(OCC)OCC
active: Potency [7] 19.5 µM
inactive: Potency [1] | Potency [2] | Potency [3] | Potency [5] | Potency [16] | Potency [8] | Potency [11] | Potency [12] | Potency [13]
